Most compounds without a hit are left out; they make up all but 3% or so of the library.
TRAIL sens C8: caspase-8 TRAIL sensitization. hit rate 1% among 360,000. AID 624354. NB7+C8 cells + TRAIL, ATPlite viability luminescence. inhibition (viability loss, TRAIL sensitization), % at 10 µM;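 active means compounds causing at least 50% loss of cell viability in the single-dose screen, relative to plate controls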
SENP7 inh: inhibitors of human SENP7 protease | recombinant SENP7, Z-RLRGG-aminoluciferin luminescence, 40 min | Q9BQF6 | hit rate 1.5% among 330,000 | AID 434973 | inhibition, % at 5 µM;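 active means inhibition above about 50% at the single test dose, limit read from the data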;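 further: plate controls were DMSO with enzyme for no effect and no enzyme buffer wells for full effect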
PPC-1+TRAIL kill: kills PPC-1 cancer cells in the presence of TRAIL; cell killing (% activity), % at 4 µM or 5 µM; AID 1443; hit rate 0.41% among 220,000; PPC-1 cells + TRAIL, ATPLite viability luminescence;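 active means cell killing above 50% in the first pass at 4 µM, then a duplicate retest at 5 µM averaging 50% or more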;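 further: plate controls were cells with TRAIL plus DMSO for no effect and medium-only wells lacking cells for full effect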
SENP8 block-1: SENP8 (human) protease inhibition; Q96LD8; recombinant SENP8, Nedd8 substrate fluorescence; inhibition, % at 20 µM; hit rate 0.64% among 360,000; AID 602440; in the data active means inhibition mostly above about 40%, no sharp cut-off; inactive means mostly below about 27%
SENP6 inh: inhibitors of human SENP6 protease | Recombinant SENP6 catalytic domain, aminoluciferin luminescence | AID 2599 | inhibition, % at 10 µM | hit rate 1.8% among 330,000;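 active means inhibition above about 50% at the single tested dose, limit read from the data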;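 further: plate controls were DMSO wells with enzyme for no effect and DMSO wells lacking enzyme for full effect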
Target sequence (Q9GZR1 628-1112 limits assumed): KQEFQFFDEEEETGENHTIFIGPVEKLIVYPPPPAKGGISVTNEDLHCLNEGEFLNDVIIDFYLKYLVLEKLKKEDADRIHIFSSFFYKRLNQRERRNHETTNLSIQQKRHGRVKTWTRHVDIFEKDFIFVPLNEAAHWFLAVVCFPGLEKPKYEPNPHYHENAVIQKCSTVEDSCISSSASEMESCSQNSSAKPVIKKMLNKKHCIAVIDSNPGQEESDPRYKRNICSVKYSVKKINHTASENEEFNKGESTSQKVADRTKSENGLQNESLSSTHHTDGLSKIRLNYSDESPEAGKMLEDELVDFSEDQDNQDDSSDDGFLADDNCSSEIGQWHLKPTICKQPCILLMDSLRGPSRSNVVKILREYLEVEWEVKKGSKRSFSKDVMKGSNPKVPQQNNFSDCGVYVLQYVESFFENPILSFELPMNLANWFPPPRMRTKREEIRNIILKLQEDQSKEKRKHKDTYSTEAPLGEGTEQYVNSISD
SENP8 block-2: blocks the human protease SENP8; Q96LD8; purified SENP8, Z-RLRGG-aminoluciferin cleavage, luminescence; hit rate 1.2% among 330,000; inhibition, % at 10 µM; in the data active means inhibition above about 50%
PPC1 cytotox: kills PPC-1 cells; PPC-1 viability, ATPlite luminescence, overnight; hit rate 50% among 1,200; shares compounds with PPC-1+TRAIL kill; cytotoxicity, % at 5 µM;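 active means reconfirmed compounds whose average cytotoxicity reaches 50% or more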;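 further: 0% = DMSO-treated cells and 100% = wells holding medium but no cells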
* hit, by the source's call; i = inactive; · = not tested or not shown.

SMILES | TRAIL sens C8 | SENP7 inh | PPC-1+TRAIL kill | SENP8 block-1 | SENP6 inh | SENP8 block-2 | PPC1 cytotox
c1cncc(-c2nc3ccccc3s2)c1 | -13 | 46 | -6 | 14 | 46 | 10 | ·
COc1ccc(-c2cc(C(=O)N3CCN(c4ccccn4)CC3)c3ccccc3n2)cc1 | 58* | · | 51* | -302 | · | · | 53*
COc1ccc2nc(C)cc(SCC(=O)N/N=C/c3ccccc3)c2c1 | 2 | 4 | 26 | -12 | 0 | 1 | ·
CC(C)CCCCCCCCCCCCC(=O)NCC(=O)NC1C(O)C(O)C(Nc2ncnc3nc[nH]c23)OC1C(O)CO (stereo unspecified) | 65* | · | · | 10 | · | · | ·
CCCN1C(=O)/C(=C2\SC(N3CCCCC3)=NC2=O)c2ccccc21 | 43 | -16 | 31 | 36 | -6 | -47 | 16
Cc1ccccc1C(=O)NNC(=O)c1ccc(F)cc1 | -8 | 8 | 2 | 21 | 5 | 3 | ·
Cc1cc(C(=O)N/N=C/c2c(C)nn(-c3ccccc3)c2C)n[nH]1 | 12 | -7 | 14 | 8 | -4 | -3 | ·
Cc1nn(-c2ccccc2)c(Cl)c1/C=N/NC(=O)OC(C)(C)C | 39 | -12 | 0 | 1 | -15 | -9 | ·
O=C(Nc1ccc2c(c1)OCO2)c1nn(-c2ccccc2)c(=O)c2ccccc12 | 10 | 3 | 12 | 31 | -17 | -6 | ·
O=C(O)c1ccc(NS(=O)(=O)c2ccc3c(c2)C(=O)c2ccccc2C3=O)cc1 | 1 | -3 | 1 | 22 | 6 | -5 | ·
NS(=O)(=O)c1cccc(NC(=S)NCc2ccc3c(c2)OCO3)c1 | -5 | -2 | 9 | 22 | -3 | -11 | 0
CS(=O)(=O)N1CCN(c2nc3ccc(Cl)cc3s2)CC1 | -6 | 0 | 4 | 26 | -14 | 9 | ·
COc1ccc(-c2ccc(SCC(=O)Nc3nnc(C)s3)nn2)cc1 | 55* | 4 | 50* | 7 | -6 | -5 | 50*
O=C1C=C(c2ccc3cc[nH]c3c2)C[C@@H](c2ccc3c(c2)OCO3)C1 | -2 | -2 | · | -9 | 3 | 2 | ·
O=C(Cn1cc([N+](=O)[O-])ccc1=O)NCC(=O)Nc1ccc(F)c(F)c1F | 12 | 5 | · | 6 | 1 | 5 | ·
CC(SC1=NCCN1S(C)(=O)=O)c1ccccc1 (stereo unspecified) | 0 | -6 | · | 2 | 1 | -6 | ·
CCCc1nnc(NC(=O)CS(=O)(=O)c2ccccc2)s1 | 8 | -2 | · | 8 | -12 | -4 | ·
O=C(Nc1nccs1)C1CCCN1/C=C/C(=O)C(F)(F)F (stereo unspecified) | -23 | -14 | · | -10 | -11 | -6 | ·
CC(=O)N1N=C(c2ccco2)CC1c1cccs1 (stereo unspecified) | 6 | -9 | -5 | 5 | 6 | -7 | ·
CN(C)c1nc(N)c(C#N)c(C#N)c1C#N | 0 | · | · | -200 | · | · | ·
CCCNC(=O)C1(C)CCN(C(=O)c2cccc(C#N)c2)C1 (stereo unspecified) | -13 | · | · | 14 | · | · | ·
O=C(CSc1ccc([N+](=O)[O-])cc1)Nc1nnc(C2CC2)s1 | -8 | -2 | · | 17 | -4 | 13 | ·
COC(=O)c1cc(NC(=O)COC(=O)C2COc3ccccc3O2)cc(C(=O)OC)c1 (stereo unspecified) | -7 | 3 | · | 22 | -2 | 1 | ·
Cc1ccc(Cn2ccsc2=NC(=O)CCl)cc1 | 98* | 2 | 91* | -2 | -34 | -6 | 91*
Cc1cc(C)n(C(C)CNS(=O)(=O)c2ccccc2)n1 (stereo unspecified) | 12 | 7 | · | 3 | 14 | 5 | ·
SMILES | TRAIL sens C8 | SENP7 inh | PPC-1+TRAIL kill | SENP8 block-1 | SENP6 inh | SENP8 block-2 | PPC1 cytotox
C[C@H](CO)N1C[C@H](C)[C@@H](CN(C)S(=O)(=O)c2cn(C)cn2)Oc2c(NS(=O)(=O)c3ccc(F)cc3)cccc2C1=O | 5 | -13 | · | 11 | -7 | -6 | ·
CC(=O)c1ccc(OCc2nnn(CC(=O)NS(=O)(=O)c3ccc(C)cc3)c2-c2ccccc2)cc1 | -4 | · | · | 6 | · | · | ·
Cc1cc(C)c(C#N)c(SCc2nc3ccccc3c(=O)[nH]2)n1 | 77* | 2 | 80* | -360 | 10 | 3 | 79*
CCC(C)C(CO)NCCCn1cnc2c(SC)ncnc21 (stereo unspecified) | 1 | · | · | 14 | · | · | ·
Cc1ccccc1NCC(=O)N/N=C/c1ccc([N+](=O)[O-])cc1 | 15 | -8 | 2 | 19 | 5 | -3 | ·
CCOc1ccc(-c2ccc(SCC(=O)NCC3CCCO3)nn2)cc1 (stereo unspecified) | 52* | -1 | 26 | 8 | -17 | 2 | 35
CCCCn1c(N)c(N(CC(C)C)C(=O)COC(=O)Cc2cccc(OC)c2)c(=O)[nH]c1=O | -3 | 7 | · | 14 | -5 | -4 | ·
CCOC(=O)N1CCN(S(=O)(=O)c2ccc(OCC(=O)OC)cc2)CC1 | -15 | -7 | -2 | 10 | -7 | -2 | 3
COc1cc(/C=N/N(C)C)ccc1OC(=O)c1ccco1 | 2 | 1 | 9 | 7 | -7 | -6 | ·
O=C(NNC(=O)c1ccccc1Br)c1ccccc1Cl | 3 | 6 | 0 | 8 | -12 | -4 | ·
Cc1cn2nc(N)c3ccccc3c2n1 | 17 | -4 | 18 | i | -3 | -2 | ·
COc1ccccc1/C=N/Nc1cc(C)nc2ccc(C)cc12 | 2 | 3 | · | -298 | 2 | -16 | ·
CC1(C)CC(=O)C2=C(C1)OC(N)=C(C#N)C2c1ccccc1OC(=O)N1CCOCC1 (stereo unspecified) | 2 | 4 | 6 | 2 | 11 | 2 | 19
Cc1cc(C)c(/C([O-])=C(/C(=S)Nc2ccc(SC(F)F)cc2)[n+]2ccccc2)cc1C | -4 | -2 | -4 | 11 | 18 | -5 | ·
CC(=NCc1ccncc1)C1=C(O)c2ccccc2C1=O | · | · | 50* | · | · | · | ·
CCc1ccc(C(O)c2ncc(-c3ccccc3C(F)(F)F)[nH]2)cc1 (stereo unspecified) | -20 | · | · | -81 | · | · | ·
Cc1ccc(C(=O)/C=C/c2cn(CN3CCN(C)CC3)c3ccccc23)cc1 | 5 | -4 | 13 | -279 | 12 | -11 | ·
CCCS(=O)(=O)c1nc(S(=O)(=O)c2ccc(C)cc2)c(N2CCCC(C)C2)s1 (stereo unspecified) | 2 | 9 | · | 4 | 14 | 5 | ·
O=C1C=C(O)c2cccc(O)c2C1=O | -6 | 14 | 18 | 45* | 66* | 31 | ·
COc1ccc(C(C)C)cc1-c1cncc(NC(C)=O)n1 | -15 | · | · | -498 | · | · | ·
